Laboratory results published in PubChem BioAssay (EPA / NIEHS).
Records with an inconclusive call do not appear. Activity calls are given as the source filed them. The calls were made as follows: active = hit-call score of the fitted dose curve at least 0.9, where 1 is the maximum; inconclusive = response in the unintended direction; inactive = score below 0.9.

What was measured:
[1] = molecular target: Cellular tumor antigen p53 (Homo sapiens) (UniProt P04637); assay: TOX21_p53_BLA_p3_ratio: Tox21 HCT-116 p53 Agonism Beta-lactamase Assay, Ratio, Phase 3 (AID 2283596)
Sequence of Cellular tumor antigen p53 (Homo sapiens) (P04637 whole entry, looked up): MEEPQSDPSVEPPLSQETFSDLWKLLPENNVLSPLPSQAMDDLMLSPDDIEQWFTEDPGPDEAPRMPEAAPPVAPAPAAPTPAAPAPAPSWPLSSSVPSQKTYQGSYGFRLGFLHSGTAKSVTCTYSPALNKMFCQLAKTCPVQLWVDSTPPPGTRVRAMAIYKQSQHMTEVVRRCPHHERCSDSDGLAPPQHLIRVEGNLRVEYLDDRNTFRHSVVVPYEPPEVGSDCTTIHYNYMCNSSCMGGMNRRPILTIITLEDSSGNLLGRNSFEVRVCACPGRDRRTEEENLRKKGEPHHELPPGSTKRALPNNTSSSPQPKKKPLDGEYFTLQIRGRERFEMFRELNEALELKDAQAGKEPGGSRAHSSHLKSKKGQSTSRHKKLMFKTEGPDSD
Method in brief: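 Cells were seeded at 4000/well, rested 5 h at 37C, then dosed with DMSO compound solutions (217-fold dilution) for 16 h. CCF4-AM substrate was loaded for 2 h at room temperature, and the 460/530 nm emission ratio was fitted for gain of signal versus DMSO.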

[2] = TOX21_p53_BLA_p4_viability: Viability Assessment in the Tox21 HCT-116 p53 Agonism Beta-lactamase Assay, Phase 4 (AID 2283597);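 also: hits lower the luminescence signal meaning cytotoxicity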
Method in brief: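 ATP content by CellTiter-Glo luminescence, 30 min RT, read after the beta-lactamase ratio step. Cells: HCT116, 4000/well, compound added after 5 h, exposure 16 h at 37C. Signal loss = reduced viability.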

[3] = TOX21_p53_BLA_p5_viability: Viability Assessment in the Tox21 HCT-116 p53 Agonism Beta-lactamase Assay, Phase 5 (AID 2283600)
Method in brief: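 ATP luminescence (CellTiter-Glo, 30 min, RT) served as the viability read-out, with loss of signal indicating cytotoxicity. Compounds in DMSO were pinned at a 217-fold dilution onto 4000 cells/well and incubated 16 h, 37C.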

[4] = molecular target: Cellular tumor antigen p53 (Homo sapiens) (UniProt P04637); assay: TOX21_p53_BLA_p4_ratio: Tox21 HCT-116 p53 Agonism Beta-lactamase Assay, Ratio, Phase 4 (AID 2283601)
Method in brief: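 HCT116 cells carrying an inducible beta-lactamase reporter were plated at 4000 cells/well, rested 5 h, then exposed to compounds in DMSO (217-fold dilution) for 16 h at 37C. CCF4-AM substrate was loaded 2 h at room temperature; 460/530 nm emission ratio scored gain-of-signal versus DMSO.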

[5] = molecular target: Cellular tumor antigen p53 (Homo sapiens) (UniProt P04637); assay: TOX21_p53_BLA_p5_ratio: Tox21 HCT-116 p53 Agonism Beta-lactamase Assay, Ratio, Phase 5 (AID 2283599)
Method in brief: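 HCT-116 cells carrying a p53-inducible beta-lactamase reporter were seeded at 4000 cells/well and dosed after 5 h with compound in DMSO (217-fold dilution). After 16 h at 37C, CCF4-AM substrate was added for 2 h, and the 460/530 nm emission ratio was scored as gain-of-signal versus DMSO.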

Measured: AC50

CC1(C)CCC(C)(C)c2cc(C(=O)Nc3ccc(C(=O)O)cc3)ccc21
active: [1] 72.4 µM | [2] 32.5 µM | [3] 39.5 µM | [4] 46.9 µM

Clc1ccc(Cl)c(Cl)c1Cl
inactive: [1] | [2] | [3]
active: [4] 0.000436 µM

CCCCCCOC(=O)CC
inactive: [1] | [5]

CC(=O)OCC=Cc1ccccc1
inactive: [1] | [2] | [4]

O=C1CCCCCCCCCCOCCCCO1
not listed: [5]
inactive: all other assays above

O=C(Nc1ccccc1)c1cc([N+](=O)[O-])ccc1Cl
not listed: [5]
inactive: all other assays above

CC(C)[C@@H]1CC[C@@H](C)CC1=O
inactive: [1] | [2] | [4]

CC1CC(OC(=O)c2ccccc2O)CC(C)(C)C1 (stereo not given)
not listed: [5]
inactive: all other assays above

Cc1ncc([N+](=O)[O-])n1C
not listed: [5]
inactive: all other assays above

CC(C)c1cccc(O)c1
not listed: [3]
inactive: all other assays above

CCCC/C=C\CCCCCCCCCC=O
inactive: [1] | [2] | [4]

CCCCCC(=O)OCCc1ccccc1
inactive: [1] | [2] | [3]

CO[Si](C)(OC)c1ccccc1
inactive: [1] | [2] | [4]

O=C=NC1CCC(CC2CCC(N=C=O)CC2)CC1 (stereo not given)
not listed: [5]
inactive: all other assays above

O=S(=O)(O)c1cccc2c(S(=O)(=O)O)cccc12
inactive: [1] | [2] | [4]

CCCCCCCCC
not listed: [5]
inactive: all other assays above

C/C=C(\C)C(=O)OCc1ccccc1
not listed: [5]
inactive: all other assays above

CC(=O)C(=O)O
not listed: [5]
inactive: all other assays above

O=[N+]([O-])c1cc(C(F)(F)F)ccc1Cl
not listed: [5]
inactive: all other assays above

Fc1c(F)c(F)c(Br)c(F)c1F
inactive: [1] | [2] | [4]

CC(C)(N)CO
not listed: [3]
inactive: all other assays above

CNC[C@H](O)c1cccc(O)c1
not listed: [3]
inactive: all other assays above

NC(N)=NC(=O)c1nc(Cl)c(N)nc1N
not listed: [3]
inactive: all other assays above

OCCN1CCNCC1
not listed: [5]
inactive: all other assays above

C[C@H]1C[C@H]2[C@@H]3CCC4=CC(=O)C=C[C@]4(C)[C@@]3(F)[C@@H](O)C[C@]2(C)[C@@]1(O)C(=O)COP(=O)(O)O
not listed: [5]
inactive: all other assays above

CC(=O)[C@H]1CC[C@H]2[C@@H]3CC=C4C[C@@H](O)CC[C@]4(C)[C@H]3CC[C@]12C
inactive: [1] | [2] | [4]

O=C1O[C@@H]2[C@@H](O)[C@H](O)O[C@@H]2[C@H]1O
not listed: [3]
inactive: all other assays above

COc1ccc(Nc2ccccc2)c(C)c1
not listed: [3]
inactive: all other assays above

CCCCOCCOCCSC#N
not listed: [5]
inactive: all other assays above

CC(=O)OCCC(C)CC(C)(C)C (stereo not given)
not listed: [5]
inactive: all other assays above

CCOC(=S)SSC(=S)OCC
inactive: [1] | [2] | [4]

OCCOCCOCCOCCO
not listed: [3]
inactive: all other assays above

CCCC(=O)c1cc(O)c(O)cc1O
not listed: [5]
inactive: all other assays above

C=CCOC(=O)CCC1CCCCC1
not listed: [3]
inactive: all other assays above
